Results filed as inconclusive are left out. Activity calls are given as the source filed them. Unless noted, calls come from the whole dose curve; as a rule, active = well fitted curve in the direction sought with a large enough effect in the repeat runs; inconclusive = weak or mixed curves; inactive = no such curve, though single readings can be large; an effect the other way counts as inactive or inconclusive.
Key:
[1] = qHTS assay to identify aromatase inhibitors - cell viability counter screen (AID 743084);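 note: cells stimulated with testosterone during compound exposure; nearly all actives have a fitted effect of over 55% in size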
[2] = target: Aryl hydrocarbon receptor (Homo sapiens) (UniProt P35869); assay: qHTS assay to identify small molecule that activate the aryl hydrocarbon receptor (AhR) signaling pathway (AID 743085);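 note: HG2L7.5c1 human HepG2 liver cells with stably integrated DRE-driven firefly reporter; series mostly up to about 70 µM; nearly all actives have a fitted effect of over 15% in size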
In short: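 Compounds were tested in HepG2 hepatocellular carcinoma cells harbouring a stably integrated luciferase gene under control of 20 DREs. Increased reporter signal after 24 h treatment at 37C was taken as AhR activation.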

[3] = qHTS assay to identify small molecule that activate the aryl hydrocarbon receptor (AhR) signaling pathway - cell viability counter screen (AID 743086);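 note: HepG2 liver cells carrying the AhR DRE luciferase reporter; series mostly up to about 70 µM; nearly all actives have a fitted effect of over 45% in size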
In short: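 HepG2-AhR-luc (HG2L7.5c1) cells, 4000/well, treated 24 h at 37 C with compound; viability measured as CellTiter-Fluor fluorescence after 30 min in the same wells as the luciferase read.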

[4] = target: Peroxisome proliferator-activated receptor gamma (Homo sapiens) (UniProt P37231); assay: qHTS assay to identify small molecule agonists of the peroxisome proliferator-activated receptor gamma (PPARg) signaling pathway (AID 743094; active = well fitted activation curve with a large enough effect in the signal ratio in the repeat runs, not every such curve was filed as active; the % refers to the signal ratio)
In short: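 Compounds dissolved in DMSO were added to PPARg UAS-bla HEK293H cells for 17 h at 37C, and reporter expression was quantified by fluorescence intensity after 1 h with LiveBLAzer B/G FRET substrate.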

[5] = target: Peroxisome proliferator-activated receptor gamma (Homo sapiens) (UniProt P37231); assay: qHTS assay to identify small molecule antagonists of the peroxisome proliferator-activated receptor gamma (PPARg) signaling pathway (AID 743191; calls by dose curve; note: series mostly up to about 63 µM; nearly all actives have a fitted effect of over 30% in size)
In short: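 GeneBLAzer PPARg UAS-bla HEK293H cells, 5 h post-plating, exposed to compounds 17 h at 37C. LiveBLAzer B/G FRET substrate added for 1 h at room temperature; beta-lactamase reporter read by fluorescence intensity.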

[6] = qHTS assay to identify small molecule antagonists of the peroxisome proliferator-activated receptor gamma (PPARg) signaling pathway - cell viability counter screen (AID 743194); note: nearly all actives have a fitted effect of over 55% in size
In short: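 Cytotoxicity counter screen in PPARg-bla HEK293H cells, same wells as reporter assay. Compounds plus 50 nM rosiglitazone (final) for 17 h at 37 C, then viability read by CellTiter-Glo luminescence.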

[7] = qHTS assay for small molecule agonists of the antioxidant response element (ARE) signaling pathway (AID 743202; active = well fitted activation curve with a large enough effect in the signal ratio in the repeat runs, not every such curve was filed as active; the % refers to the signal ratio; note: potency is the fitted concentration of half-maximal effect)
In short: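 ARE-bla HepG2 cells (beta-lactamase reporter under the antioxidant response element), plated 5 hours, then exposed to compounds 16 hours at 37 C. LiveBLAzer B/G FRET substrate added for 2 hours at room temperature; fluorescence intensity read.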

[8] = qHTS assay for small molecule agonists of the antioxidant response element (ARE) signaling pathway - cell viability counter screen (AID 743203; calls by dose curve; note: nearly all actives have a fitted effect of over 55% in size)
In short: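 Following 16 hrs of compound treatment at 37C, HepG2 cells with an ARE-controlled beta-lactamase gene were lysed with CellTiter-Glo. Luminescence was read after 30 min at room temperature.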

[9] = qHTS assay for small molecule activators of the heat shock response signaling pathway - cell viability counter screen (AID 743209); note: nearly all actives have a fitted effect of over 50% in size
In short: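 Readout: CellTiter-Glo luminescence, 30 min at room temperature. System: HSE-bla HeLa cells, 1500/well, plated overnight. Treatment: compounds in DMSO, 5 h at 37 C.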

[10] = qHTS assay for small molecule activators of the heat shock response signaling pathway (AID 743210; active = well fitted activation curve with a large enough effect in the signal ratio in the repeat runs, with a control signal flat, not every such curve was filed as active; the % refers to the signal ratio; note: series mostly up to about 63 µM)
In short: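 HSE-bla HeLa cells (beta-lactamase reporter under heat shock response elements), plated overnight, then exposed to compounds 5 h at 37 C; LiveBLAzer B/G FRET substrate added, 2.5 h at room temperature, fluorescence intensity read.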

[11] = qHTS assay to identify small molecule agonists of the peroxisome proliferator-activated receptor delta (PPARd) signaling pathway - cell viability counter screen (AID 743211); note: nearly all actives have a fitted effect of over 55% in size
In short: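 Counter screen for cytotoxicity run in parallel with the PPARd reporter screen. Beta-lactamase reporter HEK293H cells exposed to compounds 17 h; ATP-based CellTiter-Glo luminescence quantified viability.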

[12] = qHTS assay to identify small molecule antagonists of the peroxisome proliferator-activated receptor delta (PPARd) signaling pathway - cell viability counter screen (AID 743213); note: nearly all actives have a fitted effect of over 50% in size
In short: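 HEK293H PPARd UAS-bla cells, 5 h pre-incubation, compound + L165041 300 nM final, 17 h 37 C; B/G FRET substrate 2 h RT; then CellTiter-Glo 30 min RT, luminescence.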

[13] = qHTS assay to identify small molecule antagonists of the farnesoid-X-receptor (FXR) signaling pathway - cell viability counter screen (AID 743221; active = well fitted cell-killing curve with a large enough effect in the repeat runs, not every such curve was filed as active; note: nearly all actives have a fitted effect of over 50% in size)
In short: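 Multiplexed counter screen: viability of FXR-bla HEK 293T cells under agonist stimulation by chenodeoxycholic acid (50 uM, final) and test compound for 16 h at 37 C, measured by CellTiter-Glo luminescence in the reporter wells.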

[14] = target: Vitamin D3 receptor (Homo sapiens) (UniProt P11473); assay: qHTS assay to identify small molecule agonists of the vitamin D receptor (VDR) signaling pathway (AID 743222; calls by dose curve)
In short: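 In VDR-bla cells, compound-induced beta-lactamase expression is quantified by FRET substrate fluorescence. Treatment lasts 16 h at 37C; substrate develops 2 h at room temperature.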

[15] = target: Vitamin D3 receptor (Homo sapiens) (UniProt P11473); assay: qHTS assay to identify small molecule antagonists of the vitamin D receptor (VDR) signaling pathway (AID 743223; active = well fitted inhibition curve with a large enough effect in the signal ratio in the repeat runs, not every such curve was filed as active; the % refers to the signal ratio)
In short: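 Cells carrying a VDR-driven beta-lactamase reporter (VDR-bla) were co-treated with compound and 3 nM final 1alpha,25-dihydroxyvitamin D3 for 16 h at 37C; reporter activity was measured as FRET substrate fluorescence after 2 h at room temperature.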

[16] = target: Peroxisome proliferator-activated receptor delta (Homo sapiens) (UniProt Q03181); assay: qHTS assay to identify small molecule agonists of the peroxisome proliferator-activated receptor delta (PPARd) signaling pathway (AID 743212; calls by dose curve)
In short: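 GeneBLAzer UAS-bla HEK293H cells carrying a PPARδ construct were exposed to compounds at 37 °C. Beta-lactamase activity was read by FRET fluorescence after 2 h at room temperature with LiveBLAzer B/G substrate.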

[17] = qHTS assay to identify small molecule agonists of the farnesoid-X-receptor (FXR) signaling pathway - cell viability counter screen (AID 743218); note: nearly all actives have a fitted effect of over 45% in size
In short: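 Parallel cytotoxicity test: compound-treated (16 h, 37 C) HEK 293T FXR-bla reporter cells were lysed with CellTiter-Glo and luminescence recorded.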

[18] = target: Bile acid receptor (Homo sapiens) (UniProt Q96RI1); assay: qHTS assay to identify small molecule agonists of the farnesoid-X-receptor (FXR) signaling pathway (AID 743220; active = well fitted activation curve with a large enough effect in the signal ratio in the repeat runs, not every such curve was filed as active; the % refers to the signal ratio)
In short: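 Beta-lactamase reporter under UAS control in GeneBLAzer FXR HEK 293T cells (5000/well) measured with LiveBLAzer FRET substrate after 2 h at room temperature. Compound exposure lasted 16 h at 37C.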

[19] = target: Peroxisome proliferator-activated receptor delta (Homo sapiens) (UniProt Q03181); assay: qHTS assay to identify small molecule antagonists of the peroxisome proliferator-activated receptor delta (PPARd) signaling pathway (AID 743215; active = well fitted inhibition curve with a large enough effect in the signal ratio in the repeat runs, not every such curve was filed as active; the % refers to the signal ratio;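 note: cells stimulated with agonist L165041 at 300 nM final during compound exposure; series mostly up to about 62 µM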)
In short: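 HEK293H UAS-bla, PPARd; agonist L165041 300 nM final with cpd in DMSO; 37 C 17 h; FRET substrate, RT 2 h; fluorescence intensity.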

[20] = target: Bile acid receptor (Homo sapiens) (UniProt Q96RI1); assay: qHTS assay to identify small molecule antagonists of the farnesoid-X-receptor (FXR) signaling pathway (AID 743217; active = well fitted inhibition curve with a large enough effect in the signal ratio in the repeat runs, not every such curve was filed as active; the % refers to the signal ratio)
In short: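 GeneBLAzer FXR-UAS-bla HEK 293T, CDCA-stimulated (50 uM final). Compound treatment 16 h, 37 °C. Detection: beta-lactamase cleavage of B/G FRET substrate, fluorescence.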

Measured: Potency

Sequence of Bile acid receptor (Homo sapiens) (Q96RI1 whole entry, looked up): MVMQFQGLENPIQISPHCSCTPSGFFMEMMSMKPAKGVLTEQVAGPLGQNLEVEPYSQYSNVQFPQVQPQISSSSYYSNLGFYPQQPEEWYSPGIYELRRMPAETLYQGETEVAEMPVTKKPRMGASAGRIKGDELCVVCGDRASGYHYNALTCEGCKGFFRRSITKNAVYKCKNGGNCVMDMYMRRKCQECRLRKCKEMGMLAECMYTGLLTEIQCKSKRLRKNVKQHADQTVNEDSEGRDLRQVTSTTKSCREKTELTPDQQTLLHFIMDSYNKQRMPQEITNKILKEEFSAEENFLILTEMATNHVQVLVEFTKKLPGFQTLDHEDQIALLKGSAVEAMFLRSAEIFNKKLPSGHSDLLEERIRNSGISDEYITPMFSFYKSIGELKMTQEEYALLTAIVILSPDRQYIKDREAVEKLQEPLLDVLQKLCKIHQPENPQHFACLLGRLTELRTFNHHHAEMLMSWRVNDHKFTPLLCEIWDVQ
Sequence of Peroxisome proliferator-activated receptor delta (Homo sapiens) (Q03181 whole entry, looked up): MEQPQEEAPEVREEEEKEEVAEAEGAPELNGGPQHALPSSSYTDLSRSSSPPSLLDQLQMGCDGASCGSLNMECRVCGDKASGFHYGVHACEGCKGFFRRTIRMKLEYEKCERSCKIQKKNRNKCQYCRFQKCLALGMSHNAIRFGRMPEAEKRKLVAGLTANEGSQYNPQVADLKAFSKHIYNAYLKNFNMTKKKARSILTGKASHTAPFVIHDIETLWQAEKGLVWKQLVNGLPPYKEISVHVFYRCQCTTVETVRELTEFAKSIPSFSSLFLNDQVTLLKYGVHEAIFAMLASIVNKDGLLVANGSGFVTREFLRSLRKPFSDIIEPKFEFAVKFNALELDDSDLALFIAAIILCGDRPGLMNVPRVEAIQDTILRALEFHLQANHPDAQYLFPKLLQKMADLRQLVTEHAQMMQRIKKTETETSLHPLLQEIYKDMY
Sequence of Vitamin D3 receptor (Homo sapiens) (P11473 whole entry, looked up): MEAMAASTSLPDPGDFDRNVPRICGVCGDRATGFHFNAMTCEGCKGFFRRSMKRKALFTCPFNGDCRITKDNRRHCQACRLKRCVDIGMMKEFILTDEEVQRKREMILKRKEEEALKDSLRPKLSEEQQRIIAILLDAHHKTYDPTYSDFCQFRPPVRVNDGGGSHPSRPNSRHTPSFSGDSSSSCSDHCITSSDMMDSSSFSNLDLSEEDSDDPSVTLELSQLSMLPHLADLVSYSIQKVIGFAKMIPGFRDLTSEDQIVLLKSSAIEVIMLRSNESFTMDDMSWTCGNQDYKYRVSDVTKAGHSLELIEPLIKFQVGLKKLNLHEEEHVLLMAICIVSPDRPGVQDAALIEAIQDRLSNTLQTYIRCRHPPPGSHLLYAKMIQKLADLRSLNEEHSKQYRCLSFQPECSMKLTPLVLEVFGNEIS
Sequence of Aryl hydrocarbon receptor (Homo sapiens) (P35869 whole entry, looked up): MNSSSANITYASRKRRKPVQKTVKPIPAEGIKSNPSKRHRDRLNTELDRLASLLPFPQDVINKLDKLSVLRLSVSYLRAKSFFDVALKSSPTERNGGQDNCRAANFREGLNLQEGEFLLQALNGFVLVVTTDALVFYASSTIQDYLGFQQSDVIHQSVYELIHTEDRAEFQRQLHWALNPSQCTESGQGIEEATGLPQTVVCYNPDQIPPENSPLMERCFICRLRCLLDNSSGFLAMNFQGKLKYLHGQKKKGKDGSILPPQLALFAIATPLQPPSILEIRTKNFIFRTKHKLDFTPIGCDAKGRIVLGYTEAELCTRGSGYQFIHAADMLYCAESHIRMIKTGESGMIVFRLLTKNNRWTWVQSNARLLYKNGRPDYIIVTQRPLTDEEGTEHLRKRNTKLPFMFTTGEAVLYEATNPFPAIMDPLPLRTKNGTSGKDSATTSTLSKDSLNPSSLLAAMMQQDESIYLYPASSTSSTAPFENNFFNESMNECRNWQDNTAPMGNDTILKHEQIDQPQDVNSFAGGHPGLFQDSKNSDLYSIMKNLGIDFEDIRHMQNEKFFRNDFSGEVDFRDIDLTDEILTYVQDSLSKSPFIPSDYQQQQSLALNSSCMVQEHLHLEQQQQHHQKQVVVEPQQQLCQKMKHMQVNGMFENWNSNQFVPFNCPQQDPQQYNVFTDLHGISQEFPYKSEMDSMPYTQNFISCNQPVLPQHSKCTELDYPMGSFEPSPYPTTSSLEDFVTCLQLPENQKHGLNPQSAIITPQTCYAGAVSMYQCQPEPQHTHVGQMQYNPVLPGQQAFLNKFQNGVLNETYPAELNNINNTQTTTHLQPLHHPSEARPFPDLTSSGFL
Sequence of Peroxisome proliferator-activated receptor gamma (Homo sapiens) (P37231 whole entry, looked up): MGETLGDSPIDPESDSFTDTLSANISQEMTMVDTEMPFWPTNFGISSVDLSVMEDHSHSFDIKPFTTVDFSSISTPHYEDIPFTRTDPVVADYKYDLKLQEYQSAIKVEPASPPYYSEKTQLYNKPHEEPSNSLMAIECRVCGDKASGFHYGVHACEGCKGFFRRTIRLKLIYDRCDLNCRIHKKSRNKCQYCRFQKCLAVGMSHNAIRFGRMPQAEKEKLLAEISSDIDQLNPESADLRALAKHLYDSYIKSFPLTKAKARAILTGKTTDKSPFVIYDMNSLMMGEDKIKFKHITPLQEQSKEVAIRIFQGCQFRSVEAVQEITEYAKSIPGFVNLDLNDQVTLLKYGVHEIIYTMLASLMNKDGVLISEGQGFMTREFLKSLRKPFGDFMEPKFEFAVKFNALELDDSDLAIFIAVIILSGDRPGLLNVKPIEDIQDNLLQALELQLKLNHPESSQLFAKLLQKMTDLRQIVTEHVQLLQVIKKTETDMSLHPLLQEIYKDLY

CC(C)NCC(O)COc1ccc(CC(N)=O)cc1 (stereo not given)
not listed: [16] | [17] | [18] | [19] | [20]
inactive: all other assays above

CC(=O)OCCc1ccccc1
not listed: [18] | [19] | [20]
inactive: all other assays above

CC(C)CCCC(C)CCO (stereo not given)
not listed: [10] | [14] | [16] | [19] | [20]
inactive: all other assays above

O=C1CCCCCO1
not listed: [16] | [18] | [19] | [20]
inactive: all other assays above

Cc1ccc(C)o1
not listed: [16]
inactive: all other assays above

CC(=O)/C(C)=C/C1C(C)=CCCC1(C)C (stereo not given)
not listed: [13] | [14] | [15] | [17] | [18] | [20]
inactive: all other assays above

CCCCCCCCC(CO)CCCCCC (stereo not given)
not listed: [13] | [16] | [19]
inactive: all other assays above

CC(=O)NCCCS(=O)(=O)O
active: [7] 26.5 µM
not listed: [14] | [15]
inactive: all other assays above

CCCCCCCCCCCCCCCCCBr
not listed: [10] | [16] | [19] | [20]
inactive: all other assays above

CCCCCCCCCCCCCCCBr
not listed: [15] | [16] | [20]
inactive: all other assays above

CCCC[C@H]1CN(CC2CCOCC2)C(=O)OC12CCN(C1(C)CCN(C(=O)c3c(C)ncnc3C)CC1)CC2
not listed: [10] | [12] | [14] | [15] | [18] | [20]
inactive: all other assays above

CC(C)(C)C1CCCCC1O (stereo not given)
not listed: [13] | [16] | [20]
inactive: all other assays above

C=C(C)C(=O)OC(C)C
not listed: [10] | [16] | [17] | [18] | [19] | [20]
inactive: all other assays above

O=C(O)C1CCC(C(=O)O)CC1 (stereo not given)
not listed: [13] | [16] | [19] | [20]
inactive: all other assays above

O=c1[nH]cnc2ccccc12
not listed: [13] | [14] | [15] | [16] | [20]
inactive: all other assays above

COCCOCCOCCOCCOC
not listed: [10] | [13] | [14] | [17] | [18] | [19] | [20]
inactive: all other assays above

CC(C)c1ccccc1C(C)C
not listed: [10] | [18] | [20]
inactive: all other assays above

From PubChem BioAssay (Tox21)
